# Screening results from PubChem.
# Hits are enriched below; roughly 18% of the tested compounds scored in any of these assays.
# TDP1 inh: qHTS Assay for Inhibitors of Tyrosyl-DNA Phosphodiesterase (TDP1); recombinant TDP1, AlphaScreen DNA substrate cleavage; AID 485290, 2010; Potency, µM (doses to about 130 µM), inactives show at the highest dose activity change, negative = inhibition, hits mostly inhibitors; actives 0.28% (n = 350,000); further: potency means the concentration at half of the fitted maximal effect; on the % scale 0 is the no-effect control and ±100 the full control effect; nearly all actives have a fitted effect of over 40% in size
# Target sequence (Q9NUW8 whole entry, looked up): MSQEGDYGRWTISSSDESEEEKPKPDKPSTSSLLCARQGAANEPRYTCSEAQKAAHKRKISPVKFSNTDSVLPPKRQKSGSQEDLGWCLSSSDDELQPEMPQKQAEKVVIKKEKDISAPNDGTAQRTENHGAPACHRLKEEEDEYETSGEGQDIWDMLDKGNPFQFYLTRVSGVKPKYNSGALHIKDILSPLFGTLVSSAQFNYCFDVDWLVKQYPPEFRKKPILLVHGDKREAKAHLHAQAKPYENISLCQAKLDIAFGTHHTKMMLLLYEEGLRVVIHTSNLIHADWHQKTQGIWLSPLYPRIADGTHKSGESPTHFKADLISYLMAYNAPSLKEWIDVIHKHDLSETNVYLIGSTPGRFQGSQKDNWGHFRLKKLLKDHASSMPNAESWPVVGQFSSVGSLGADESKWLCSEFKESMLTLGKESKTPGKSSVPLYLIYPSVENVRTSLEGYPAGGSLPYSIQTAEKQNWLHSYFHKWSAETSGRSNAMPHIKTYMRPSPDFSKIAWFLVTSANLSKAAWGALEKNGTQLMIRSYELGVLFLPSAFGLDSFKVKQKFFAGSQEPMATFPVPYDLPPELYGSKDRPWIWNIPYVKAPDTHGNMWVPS
#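 Tdp1 1 nM final; 15 min RT w/ cpd; substrate 15 nM, 5 min; beads 10 ug/ml, 10 min; AlphaScreen read. Neg ctrl: no enzyme.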
# DT40 TDP1 no CPT: qHTS for Inhibitors of human tyrosyl-DNA phosphodiesterase 1 (TDP1): qHTS in cells in absence of CPT; DT40 Tdp1-/- hTDP1 cells, no CPT, ATP luminescence, 48 h; Potency, µM (titrated, usually from 46.2 µM), without a hit: at the top dose activity change, negative = growth inhibition, usual class: inhibitors; actives 15% (n = 420,000); further: potency means the concentration at half of the fitted maximal effect; on the % scale 0 is the no-effect control and ±100 the full control effect; nearly all actives have a fitted effect of over 55% in size
#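 Cells were dispensed at 400 per well, compounds added by pin tool, plates incubated ≥48 hr at 37 °C, then CellTiter-Glo added for 30 min at room temperature before luminescence reading. Line: DT40 Tdp1-/- complemented with hTDP1; camptothecin omitted.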
# TGFb inhibitor: qHTS for Inhibitors of TGF-b; actives 1.2% (n = 410,000); AID 588855, 2011; HepG2 CAGA-GFP TGF-b/SMAD3 reporter, GFP fluorescence, 18 h; TGF-beta stimulated, 500 pg/mL final; Potency, µM (series often up to 46.1 µM), for the others: top-dose activity, negative = inhibition, most hits filed as inhibitors; further: potency means the concentration at half of the fitted maximal effect; on the % scale 0 is the no-effect control and ±100 the full control effect; nearly all actives have a fitted effect of over 65% in size
#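 HEPG2 CAGA-GFP, 1000 cells/well; 2 h settle, 37 C; cpd via pin tool; TGF-b 500 pg/mL final; 18 h, 37 C; GFP imaging ex488/em500-530; %Activity normalised to -TGF-b and +DMSO controls; CRC fit, curve class.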
# DT40 TDP1 CPT: qHTS for Inhibitors of human tyrosyl-DNA phosphodiesterase 1 (TDP1): qHTS in cells in presence of CPT; chicken DT40 Tdp1-/-;hTDP1 cells + 20 nM CPT, ATP luminescence, 48 h; Potency, µM (titrated, usually from 46.2 µM), for the others: at the top dose activity change, negative = growth inhibition, hits mostly inhibitors; actives 12% (n = 420,000); further: potency means the concentration at half of the fitted maximal effect; on the % scale 0 is the no-effect control and ±100 the full control effect; nearly all actives have a fitted effect of over 55% in size
#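 Cell growth measured by CellTiter-Glo luminescence after a minimum 48 h, 37 C compound exposure with 20 nM CPT in Tdp1-knockout DT40 cells stably expressing hTDP1, seeded 400/well; qHTS titration format.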
# IL-1B inflam inh: qHTS for Inhibitors of Inflammasome Signaling: IL-1-beta AlphaLISA Primary Screen. THP-1 LPS/ATP IL-1B secretion, AlphaLISA, 16 h; active compounds read low. activity change, % at 57.5 µM. AID 743279, 2014. actives 4.7% (n = 360,000); in the data active means activity change below about -50%; inconclusive means mostly about -30% to -49%; further: on the % scale 0 is the no-effect control and ±100 the full control effect
#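 THP-1 cells pretreated 1 hr with compounds (up to 57.5 uM final), then stimulated with LPS (250 ng/mL final) plus ATP (1.25 mM final); secreted IL-1B measured by AlphaLISA after 16 hr, decreased signal indicating inhibition.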
# HepG2 viability: qHTS for Inhibitors of TGF-b: Cytotox Counterscreen; HepG2 CAGA-GFP viability, ATP luminescence, 18 h; Potency, µM (highest dose often 46.1 µM), inactives show at the highest dose activity change, negative = cytotoxicity, most hits filed as cytotoxic; actives 0.76% (n = 410,000); AID 588856, 2011; further: potency means the concentration at half of the fitted maximal effect
#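 CellTiter-Glo luminescence gave cytotoxicity after 18 hours at 37 degrees C. The cells were HepG2 CAGA-GFP in 1% FBS DMEM, stimulated with 500 pg/mL TGF-beta after compound addition. %Activity was normalised to no-cell wells (complete cell-killing) and DMSO (no toxicity), and curves were fitted and classified.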
# Active calls of the source: *; ? = inconclusive; · = no result shown; ! = not active in a repeat; [ ] = another dose, or the depositor's remark. Unless noted, the call rests on the fitted dose curve; in most records, active means well fitted curve in the direction sought with a large enough effect; inconclusive means small, poorly fitted or top-dose-only effect, or another doubt; inactive means no such curve, though single readings can be large; an effect the other way counts as inactive or inconclusive.
SMILES,TDP1 inh,DT40 TDP1 no CPT,TGFb inhibitor,DT40 TDP1 CPT,IL-1B inflam inh,HepG2 viability
CCc1nnc(NC(=O)c2nc(Cl)ccc2Cl)s1,2%,3%,-13%,-4%,-1,4%
CCOC(=O)c1c(C2COc3ccccc3O2)csc1NC(=O)c1ccco1 (configuration not stated),7%,11µM*,-13%,14µM*,-54*,12%
COc1ccc(-c2cc(-c3ccccc3)n[nH]2)c(O)c1,5%,-20%,?,-10%,-93*,-40%
Nc1ncnc2c1ncn2C1OC(CO)C(O)C1O (configuration not stated),5%,0.92µM*!,-14%,1.3µM*!,-15,-9%
O=C(COc1ccccc1C(=O)OCC(=O)N1CCOCC1)Nc1ccc(Br)cc1,·,14µM*,·,16µM*,·,·
O=C(Nc1ccccc1C(=O)O)c1ccc(NC(=O)c2ccc(Br)o2)cc1,2%,?,10%,?,42,-21%
O=C(NCc1ccccc1Cl)[C@H]1CCCN1C(=O)[C@H]1CCCN1C(=O)c1cccc2ccccc12,·,?,·,-20%,-3,·
Cc1ccccc1NC(=O)c1c2c(nc3ccccc13)C(=O)N(C1CCCCC1)C2,6%,21µM*,4%,?,·,-12%
CCOc1cccc(C(=O)Nc2ccc3oc(-c4cccnc4)nc3c2)c1,·,?,-13%,?,?,11%
CSc1nc(N2CCOCC2)c2c3c(sc2n1)CCCC3,-2%,13µM*,-8%,?,-4,-3%
COc1ccc(NS(=O)(=O)c2ccc(N3CCCC3)c(NC(=S)Nc3cccc(C)c3C)c2)cc1,6%,9.2µM*,?,12µM*,?,-2%
CCCCNc1nc(=S)n(-c2ccccc2)c(C)c1C(C)=O,5%,23µM*,?,16µM*,-91*,-93%
CCCCNC(=O)c1cccc(-n2cnc3cccnc32)c1C,6%,?,0%,?,·,-5%
Cc1ccc(NC(=O)NC(=O)COC(=O)c2ccc(O)cc2O)c(C)c1,·,?,-3%,?,14,-1%
O=C1c2ccccc2C(=O)N1C/C=C/c1ccccc1,1%,4%,-28%,5%,-23,3%
COc1cc2nc(Nc3ccc(C)c(Cl)c3)nc(N)c2cc1OC,·,?,?,?,-94*,-196%
Cc1ccc(CN2CCSc3ccc(C(=O)N4CCOCC4)cc32)cc1,8%,-19%,0%,?,-19,3%
CCCOc1ccc(F)cc1-c1cc(C(=O)NCc2ccc(C(F)(F)F)cc2)[nH]n1,·,16µM*,?,?,-8,-7%
COc1ccc(NC(=O)COC(=O)c2cc(OC)c(OC)cc2NC(=O)c2ccco2)cc1OC,8%,21µM*,-1%,?,-8,3%
CC[C@]1(O)CC2CN(CCc3c([nH]c4ccccc34)[C@@](C(=O)OC)(c3cc4c(cc3OC)N(C)[C@H]3[C@@](O)(C(N)=O)[C@H](O)[C@]5(CC)C=CCN6CC[C@]43[C@@H]65)C2)C1 (some centres not stated),·,0.34µM*,·,0.34µM*,·,·
CCOc1ccccc1NC(=O)Cn1c(=O)n(-c2ccc(F)cc2)c(=O)c2c3c(sc21)CN(C(C)=O)CC3,2%,7%,-26%,13%,·,-2%
COc1ccc(/C=N/n2cnc3c([nH]c4ccc(F)cc43)c2=O)cc1CSc1ccccn1,4%,7.3µM*,-24%,1.2µM*,3,5%
CCOC(=O)/C(C#N)=C/c1cc2cc(C)c(C)cc2nc1Cl,1%,?,-11%,?,-24,-5%
Cc1ccc(SCc2ccc(C(=O)Nc3ccccc3Br)cc2)cc1,-3%,?,6%,-18%,-9,1%
O=C(c1ccco1)N1CCN(CC(O)Cn2c3ccccc3c3ccccc32)CC1 (configuration not stated),9%,?,-12%,18µM*,-24,-17%
SMILES,TDP1 inh,DT40 TDP1 no CPT,TGFb inhibitor,DT40 TDP1 CPT,IL-1B inflam inh,HepG2 viability
CCCC(C)C(=O)Nc1nc(C)c(-c2csc(Nc3ccc(Cl)cc3)n2)s1 (configuration not stated),10%,26µM*,-5%,?,-3,-9%
O=C(Nc1ccc(C(O)c2ccccc2)cc1)[C@@H]1O[C@H](CO)[C@@H](O)[C@H]1O (some centres not stated),·,1%,12%,8%,7,3%
Cc1cccc2cc(CN(CCCO)C(=O)Nc3cccc(Cl)c3)c(=O)[nH]c12,3%,21µM*,0%,23µM*,-25,1%
CCN(C(=O)COC(=O)c1cc2c(s1)CCCCC2)C1CCS(=O)(=O)C1 (configuration not stated),4%,-15%,2%,-4%,-6,-2%
COc1ccc(N2CCN(C(=O)COC(=O)CCOc3ccccc3C)CC2)cc1,8%[0.505 µM],-26%,10%,?,-12,14%
C=C1CCN([C@@H](CC(C)C)C(=O)NCc2ccc(Cl)cc2)S(=O)(=O)c2ccccc21,·,?,-22%,?,31,-16%
CCCCCCn1c(=O)n2n(c1=O)[C@@H]1CN(S(=O)(=O)c3ccc(C)cc3)C[C@]1(O)[C@@H](OC(=O)NC1CC1)C2,·,16µM*,-1%,?,4,3%
